Data taken from paper PMC4336329 (PLoS ONE, 2015).
In all, about 310,000 compounds went through this assay and about 14,000 (4.5%) showed an effect of 50% or more. The effect is printed as a negative number. The full list was thinned out, with strong results kept by preference.

What follows are compounds tested against human ether-à-go-go-related gene (hERG) potassium channel (human, UniProt Q12809) (assay: primary screen, population patch clamp on CHO cells stably expressing hERG; higher = less effect of the substance).
Chain of human ether-à-go-go-related gene (hERG) potassium channel (Q12809 whole entry, looked up): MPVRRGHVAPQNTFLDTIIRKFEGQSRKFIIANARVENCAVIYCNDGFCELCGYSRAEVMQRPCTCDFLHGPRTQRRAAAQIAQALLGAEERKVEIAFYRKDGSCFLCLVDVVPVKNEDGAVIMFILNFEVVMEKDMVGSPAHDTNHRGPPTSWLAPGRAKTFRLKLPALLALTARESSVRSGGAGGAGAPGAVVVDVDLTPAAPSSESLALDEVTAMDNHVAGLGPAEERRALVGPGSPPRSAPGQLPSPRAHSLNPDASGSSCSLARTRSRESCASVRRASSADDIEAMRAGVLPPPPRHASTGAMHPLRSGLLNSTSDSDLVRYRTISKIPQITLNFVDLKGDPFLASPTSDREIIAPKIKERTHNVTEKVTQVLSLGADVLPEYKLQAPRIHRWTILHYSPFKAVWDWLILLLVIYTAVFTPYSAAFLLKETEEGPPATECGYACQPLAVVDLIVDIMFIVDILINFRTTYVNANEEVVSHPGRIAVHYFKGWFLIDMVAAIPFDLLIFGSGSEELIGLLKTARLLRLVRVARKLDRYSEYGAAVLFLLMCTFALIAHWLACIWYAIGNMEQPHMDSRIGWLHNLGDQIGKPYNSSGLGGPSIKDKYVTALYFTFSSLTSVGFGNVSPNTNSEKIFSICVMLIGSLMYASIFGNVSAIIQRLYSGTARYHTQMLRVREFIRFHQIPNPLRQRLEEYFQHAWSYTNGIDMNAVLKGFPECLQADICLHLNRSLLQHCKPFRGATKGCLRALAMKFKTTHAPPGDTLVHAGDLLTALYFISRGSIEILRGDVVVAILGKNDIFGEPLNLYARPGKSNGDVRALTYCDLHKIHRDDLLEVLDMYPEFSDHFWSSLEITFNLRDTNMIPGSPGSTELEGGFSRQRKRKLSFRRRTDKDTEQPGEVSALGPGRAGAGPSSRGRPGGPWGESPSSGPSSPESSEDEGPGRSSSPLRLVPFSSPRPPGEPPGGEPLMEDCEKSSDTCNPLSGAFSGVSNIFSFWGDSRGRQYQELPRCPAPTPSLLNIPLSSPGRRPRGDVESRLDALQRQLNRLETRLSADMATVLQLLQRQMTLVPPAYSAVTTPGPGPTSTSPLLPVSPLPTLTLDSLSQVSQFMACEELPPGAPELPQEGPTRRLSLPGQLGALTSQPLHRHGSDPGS
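Note: peak tail current of the secondary pulse compared with the same well before compound.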

Structure (SMILES) | hERG current change (%, negative = inhibition) at 10uM [%]
COc1ccc(C(=O)N(C)Cc2cnn(Cc3ccccc3)c2)cc1S(=O)(=O)N1CCOCC1 | -27
O=C(C1CC(=O)N(c2ccc(Cl)cc2)C1)N1CCN(Cc2ccc3c(c2)OCO3)CC1 (stereo not drawn) | -67.7
N#CCN1C(=O)NC2(CCCc3sccc32)C1=O (stereo not drawn) | 11.1
COc1ccc(CCN(C)C2CCCN(C(=O)Cn3cnnn3)C2)cc1OC (stereo not drawn) | 10.2
COc1ccc(S(=O)(=O)N2CCC(C(=O)N3CCc4ccccc4C3)CC2)cc1C | -19.7
N#CCCN1CCN(C(=S)c2ccc(-c3cc(Cl)ccc3Cl)o2)CC1 | -12.3
C/C(=N\NC(=O)c1nnn(-c2nonc2N)c1CSc1ccccc1)c1ccc2c(c1)OCO2 | 17.5
O=C(/C=C/c1ccc(F)cc1)NC(=S)N1CCCCC1c1cccnc1 (stereo not drawn) | -68.1
O=C(CN1CCN(C(=O)C2COc3ccccc3O2)CC1)Nc1ccccc1 (stereo not drawn) | -66.2
Cc1ccc(S(=O)(=O)N(Cc2ccc(Cl)cc2)c2ccccc2C(=O)NCc2cccnc2)cc1 | -52
O=C1NC(=O)C(Nc2cccc3ccccc23)S1 (stereo not drawn) | 7.89
OC1CCN(Cc2ccc3ccccc3c2)CC1 | 13.4
CN(Cc1nc(-c2cccs2)no1)CC1COCCO1 (stereo not drawn) | 1.17
CN1CCN(c2ncnc3nc[nH]c23)CC1 | 18.5
Cc1cccc(-n2nc([N+](=O)[O-])c(N3CCN(C(=O)c4ccco4)CC3)[n+]2[O-])c1 | -68.7
CSc1ncccc1C(=O)OCC(=O)Nc1ccc2c(c1)CCC2 | 9.67
CCCCC(=O)Nc1cc(Cl)ccc1C(=O)O | 27.6
COc1ccc(C(=O)Nc2ccc(NC(=O)c3cccs3)cc2)cc1Cl | 27.5
Cc1onc(-c2c(Cl)cccc2Cl)c1C(=O)NCCCN1CCOCC1 | 3.09
CCN1CCN(CC(O)COC(c2ccccc2)c2ccccc2)CC1 (stereo not drawn) | -17.1
CN(Cc1ccc(F)cc1)C(=O)c1cc(COc2ccc(-n3cncn3)cc2)on1 | -78.3

Structure (SMILES) | hERG current change (%, negative = inhibition) at 10uM [%]
OCC1(Cc2ccccc2)CCCN(Cc2ccn[nH]2)C1 (stereo not drawn) | -11.8
COc1ccc(C2c3[nH]c4ccccc4c3CCN2CCCn2cccn2)c(C)c1C (stereo not drawn) | -9.49
CN(C)C(CNS(=O)(=O)c1ccc(Br)cc1)c1cccnc1 (stereo not drawn) | -11.3
COC(=O)CCCC(=O)N1CCCC(CCC(=O)NCc2ccc(F)c(F)c2)C1 (stereo not drawn) | 0.17
Cc1cc(C)cc(NC(=O)Cn2nnc(C(=O)NCc3ccco3)c2N)c1 | 6.01
Cc1cc2oc(=O)cc(CN3CCCCC3C)c2cc1C(C)C (stereo not drawn) | -22
Fc1ccccc1Nc1ncnc2c1nnn2Cc1ccccc1 | -20
COC(=O)c1ccc(OCCCCN2CC(C)OC(C)C2)cc1.O=C(O)C(=O)O (stereo not drawn) | -20
NC(=O)CSc1nnc(NC(=O)C2CC(=O)N(c3ccc(F)cc3)C2)s1 (stereo not drawn) | 26.1
CCCCCC(C)NC(=O)c1cc(S(=O)(=O)N2CCCCC2)ccc1N1CCOCC1 (stereo not drawn) | -70.9
O=C(CSc1nnc2ccc(-c3ccccn3)nn12)NCCc1ccccc1 | -6.49
O=c1cc(CSc2nnc(Nc3ccccc3)s2)nc2sccn12 | -27.6
O=C(NCc1ccccn1)C1CCC(=O)N(Cc2ccc(Cl)cc2)C1 (stereo not drawn) | 18.7
COc1cccc(CN2CCN(Cc3nc(-c4cccs4)oc3C)CC2CCO)c1 (stereo not drawn) | -57
Cc1nn(C(C)c2n[nH]c(=S)n2-c2ccc(F)cc2)c(C)c1[N+](=O)[O-] (stereo not drawn) | 13.3
CSc1ccc(/C=C(\NC(=O)c2ccc(C)cc2)C(=O)NN)cc1 | -10.9
COc1ccc(C(CNC(=O)c2cc3ccccc3o2)N2CCCC2)cc1 (stereo not drawn) | -38.6
N=c1n(CC(=O)c2ccc(Br)cc2)c2ccccc2n1Cc1ccccc1.[Br-] | -9.25
COc1ccc(C(=O)Nc2ccccc2C)cc1S(=O)(=O)N1CCOCC1 | 2.73
N#CCCN1CCN(C(CNS(=O)(=O)c2ccc(Cl)cc2)c2ccccc2)CC1 (stereo not drawn) | -34.2
O=C(CCN1C(=O)C2C3CCC(C3)C2C1=O)OCC(=O)c1ccccc1 (stereo not drawn) | 9.98

Structure (SMILES) | hERG current change (%, negative = inhibition) at 10uM [%]
O=C(NCc1ccccc1F)C1CC(=O)N(c2ccc3c(c2)OCCO3)C1 (stereo not drawn) | -2.83
COCc1ccc([C@@H]2C[C@H]3CN(Cc4cccc(Cl)c4)C(=O)[C@]34CCCN24)o1 | -31
O=C(O)CCCCCNC(=O)c1ccccc1 | 8.89
CCOC(=O)c1cnc2cc(C)ccn2c1=O | -7.41
Cn1cc(CN2CCC(O)CC2)c(-c2ccc(Oc3ccccc3)cc2)n1 | -23.7
Cc1sc2ncnc(N3CCCCC3C)c2c1C (stereo not drawn) | -13.6
CC(C)c1ccc(OCc2cccc(C(=O)N/N=C/c3cccnc3)c2)cc1 | -5.29
Cc1ccc(C)c(N2CCN(C(=O)c3ccc(N4CCOCC4)c([N+](=O)[O-])c3)CC2)c1 | -21.2
Cc1cc(C)c(S(=O)(=O)N2CCCC(C(=O)NCc3cccnc3)C2)c(C)c1 (stereo not drawn) | -27
CCOc1ccccc1C(=O)NC1CCN(CC(=O)Nc2cc(OC)ccc2OC)CC1 | -77.2
CCN1CCN(C(c2cccs2)C(C)NC(=O)c2ccccc2)CC1 (stereo not drawn) | -1.79
COc1ccc(N2CCN(CCCNC(=O)C3CCCN(S(=O)(=O)c4c(C)n[nH]c4C)C3)CC2)cc1 (stereo not drawn) | 8.03
CN(CCOc1ccccc1)C(=O)C1CCN(C(=O)c2ccc(F)cc2)CC1 | -19.9
CCCc1cc(NCc2ccccn2)n2nc(C)c(-c3ccccc3)c2n1 | 4.77
Cl.OC(COCc1ccc2c(c1)OCO2)CN1CCC(Cc2ccccc2)CC1 (stereo not drawn) | -87.6
COc1ccc(Nc2nc(NCc3ccco3)nc(N/N=C/c3ccccc3F)n2)cc1 | -12.3
O=C(Cc1ccc([N+](=O)[O-])cc1)N1CCc2ccccc2C1 | -17.7
Cc1ccc(CN2C(=O)CCC2C(=O)NCCN2CCOCC2)cc1 (stereo not drawn) | 3.18
COc1cccc(CCNCc2c(F)cccc2F)c1.O=C(O)C(=O)O | -15.1
O=C(c1cc2nc(-c3ccc(F)cc3)cc(C(F)(F)F)n2n1)N1CCCCC1c1cccnc1 (stereo not drawn) | -80.2
Cc1cccc(NC(=O)CSc2nccn2Cc2ccco2)c1 | 0.772

Structure (SMILES) | hERG current change (%, negative = inhibition) at 10uM [%]
CN1CCN(c2ccc(Cl)cc2NC(=O)/C=C/c2ccc(F)cc2)CC1 | -75.6
O=c1[nH]cc(NCCNc2ncc(C(F)(F)F)cc2Cl)c(=O)[nH]1 | 3.6
CN(c1ccccc1)S(=O)(=O)c1cc(C(=O)NCCCn2ccnc2)ccc1Cl | -60.3
Cc1ccc(Cn2nnc3c(=O)[nH]c(C4CCN(C(=O)c5cccs5)CC4)nc32)cc1 | -33
COc1ccc(C2(CNC(=O)c3cccc([N+](=O)[O-])c3)CCOCC2)cc1 | 0.0345
O=C(NCCc1ccc(F)cc1)C(=O)NCC1CCCN1S(=O)(=O)c1ccccc1 (stereo not drawn) | -61.7
CCOC(=O)C1(Cc2ccccc2)CCN(Cc2cn[nH]c2-c2ccccc2)CC1 | -28.8
O=C(Cn1cc2c(n1)CCCC2)Nc1ccccc1Br | 1.06
CN1CCN(CCC(=O)Nc2ccccc2)CC1 | -5.19
CCOC(=O)C1=C(COC(=O)c2ccc([N+](=O)[O-])o2)NC(=O)NC1C (stereo not drawn) | -7.36
CCOC(=O)N1CCC(n2c(SCC(=O)NCCc3ccc(S(N)(=O)=O)cc3)nc3ccccc3c2=O)CC1 | 21
CC1(C)C2CCC1(C)C(OC(=O)CCn1ccnc1)C2 (stereo not drawn) | -25.5
O=C(O)c1ccccc1C(=O)Nc1ccc(-n2nc(C(F)(F)F)cc2C(F)(F)F)cc1 | 12.8
COc1ccc(CC(=O)N(Cc2ccccc2)c2ccccc2)cc1S(=O)(=O)N1CCOCC1 | 1.07
CN(Cc1ccc(-n2cccn2)cc1)Cc1cn(C)nc1-c1ccccc1F | -74.9
Cc1cc(Cn2nnnc2-c2ccncc2)cc(C)c1O | 6.54
COc1ccc([N+](=O)[O-])cc1NCc1cccc([N+](=O)[O-])c1 | -62.6
CC(=O)c1c(C)[nH]c(C(=O)COC(=O)c2ccc3c(=O)n4c(nc3c2)CCC4)c1C | -0.297
Fc1cccc(CSc2ccc3nnc(-c4cccnc4)n3n2)c1 | -69
Cc1ccc(CSc2nc3ccccc3c(=O)n2CCCC(=O)NCc2ccco2)cc1 | -2.71
COc1ccc(S(=O)(=O)N2CCOCC2)cc1NC(=O)c1cccc2c(=O)c(C)c(-c3ccccc3)oc12 | -32.9
